Assay results: PubChem BioAssay AID1159580 (chemical genetic matrix, 2015)
The campaign covered roughly 5,500 compounds. About 2,000 (36%) were called active. About 18% were inconclusive and are not listed. The list shows a part of the results. A number with no mark means an inactive call. Rule as the data show it: active = normalized growth mostly below about 0.91 (no sharp cut-off); inconclusive = no clear call, values can overlap the other calls; inactive = mostly above about 0.92.

Assay: chemical genetic growth profiling, strain panel (AID 1159580);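 also: tested at 20 µM; growth read once vehicle control cultures reached saturation at 30 °C; 1 = growth at the plate median or of vehicle wells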
Settings: growth OD

Structure (SMILES): COc1ccc(C[C@H]2NC[C@H](O)[C@H]2OC(C)=O)cc1
- normalized growth (S. cerevisiae deletion strains, locus YKL009W, strain mrt4, stronger effect = lower value): 0.966
- normalized growth (S. cerevisiae deletion strains, locus YKL068W, stronger effect = lower value): 0.998
- normalized growth (S. cerevisiae deletion strains, locus YKL085W, strain MDH1 (second series), stronger effect = lower value): 1.01
- normalized growth (S. cerevisiae deletion strains, locus YKL085W, strain MDH1, stronger effect = lower value): 1.01
- normalized growth (S. cerevisiae deletion strains, locus YKL160W, strain elf1, stronger effect = lower value): 0.776 (active)
- normalized growth (S. cerevisiae deletion strains, locus YKL190W, strain CNB1, stronger effect = lower value): 0.206 (active)
- normalized growth (S. cerevisiae deletion strains, locus YKR001C, strain vps1, stronger effect = lower value): 0.367 (active)
- normalized growth (S. cerevisiae deletion strains, locus YKR026C, strain gcn3, stronger effect = lower value): 0.985
- normalized growth (S. cerevisiae deletion strains, locus YKR091W, strain srl3, stronger effect = lower value): 1
- normalized growth (S. cerevisiae deletion strains, locus YLL001W, strain dnm1, stronger effect = lower value): 0.884 (active)
- normalized growth (S. cerevisiae deletion strains, locus YLL026W, stronger effect = lower value): 0.807 (active)
- normalized growth (S. cerevisiae deletion strains, locus YLL041C, strain sdh2, stronger effect = lower value): 0.986
- normalized growth (S. cerevisiae deletion strains, locus YLR027C, strain aat2, stronger effect = lower value): 0.659 (active)
- normalized growth (S. cerevisiae deletion strains, locus YLR039C, strain RIC1, stronger effect = lower value): 0.567 (active)
- normalized growth (S. cerevisiae deletion strains, locus YLR058C, strain SHM2, stronger effect = lower value): 0.61 (active)
- normalized growth (S. cerevisiae deletion strains, locus YLR102C, strain apc9, stronger effect = lower value): 1.01
- normalized growth (S. cerevisiae deletion strains, locus YLR113W, strain HOG1, stronger effect = lower value): 0.977
- normalized growth (S. cerevisiae deletion strains, locus YLR221C, strain rsa3, stronger effect = lower value): 0.853 (active)
- normalized growth (S. cerevisiae deletion strains, locus YLR258W, strain gsy2, stronger effect = lower value): 0.734 (active)
- normalized growth (S. cerevisiae deletion strains, locus YLR262C, strain YPT6 (second series), stronger effect = lower value): 0.769 (active)
- normalized growth (S. cerevisiae deletion strains, locus YLR262C, strain YPT6, stronger effect = lower value): 0.386 (active)
- normalized growth (S. cerevisiae deletion strains, locus YLR268W, strain sec22, stronger effect = lower value): 0.854 (active)
- normalized growth (S. cerevisiae deletion strains, locus YLR320W, strain mms22, stronger effect = lower value): 0.957
- normalized growth (S. cerevisiae deletion strains, locus YLR330W, strain CHS5, stronger effect = lower value): 0.87 (active)
- normalized growth (S. cerevisiae deletion strains, locus YLR342W, strain FKS1 (second series), stronger effect = lower value): 0.126 (active)
- normalized growth (S. cerevisiae deletion strains, locus YLR342W, strain FKS1, stronger effect = lower value): 0.412 (active)
- normalized growth (S. cerevisiae deletion strains, locus YLR357W, strain rsc2, stronger effect = lower value): 0.826 (active)
- normalized growth (S. cerevisiae deletion strains, locus YLR370C, strain arc18, stronger effect = lower value): 0.877 (active)
- normalized growth (S. cerevisiae deletion strains, locus YLR371W, strain rom2, stronger effect = lower value): 0.728 (active)
- normalized growth (S. cerevisiae deletion strains, locus YLR384C, strain iki3, stronger effect = lower value): 1
- normalized growth (S. cerevisiae deletion strains, locus YLR418C, strain cdc73, stronger effect = lower value): 0.28 (active)
- normalized growth (S. cerevisiae deletion strains, locus YML016C, strain PPZ1, stronger effect = lower value): 0.625 (active)
- normalized growth (S. cerevisiae deletion strains, locus YML032C, strain rad52, stronger effect = lower value): 0.868 (active)
- normalized growth (S. cerevisiae deletion strains, locus YML120C, strain ndi1, stronger effect = lower value): 0.98
- normalized growth (S. cerevisiae deletion strains, locus YML124C, strain tub3, stronger effect = lower value): 0.988
- normalized growth (S. cerevisiae deletion strains, locus YMR058W, strain fet3, stronger effect = lower value): 0.891 (active)
- normalized growth (S. cerevisiae deletion strains, locus YMR078C, strain ctf18, stronger effect = lower value): 1.02
- normalized growth (S. cerevisiae deletion strains, locus YMR125W, strain sto1, stronger effect = lower value): 0.862 (active)
- normalized growth (S. cerevisiae deletion strains, locus YMR129W, stronger effect = lower value): 0.961
- normalized growth (S. cerevisiae deletion strains, locus YMR205C, strain PFK2, stronger effect = lower value): 0.692 (active)
- normalized growth (S. cerevisiae deletion strains, locus YMR223W, strain ubp8, stronger effect = lower value): 0.723 (active)
- normalized growth (S. cerevisiae deletion strains, locus YMR231W, strain pep5, stronger effect = lower value): 0.752 (active)
- normalized growth (S. cerevisiae deletion strains, locus YMR263W, strain SAP30, stronger effect = lower value): 0.852 (active)
- normalized growth (S. cerevisiae deletion strains, locus YMR307W, strain GAS1, stronger effect = lower value): 0.237 (active)
- normalized growth (S. cerevisiae deletion strains, locus YNL067W, strain RPL9B, stronger effect = lower value): 0.663 (active)
- normalized growth (S. cerevisiae deletion strains, locus YNL071W, strain lat1, stronger effect = lower value): 0.975
- normalized growth (S. cerevisiae deletion strains, locus YNL128W, strain TEP1, stronger effect = lower value): 0.353 (active)
- normalized growth (S. cerevisiae deletion strains, locus YNL153C, strain GIM3, stronger effect = lower value): 0.62 (active)
- normalized growth (S. cerevisiae deletion strains, locus YNL183C, strain NPR1, stronger effect = lower value): 0.97
- normalized growth (S. cerevisiae deletion strains, locus YNL209W, strain ssb2, stronger effect = lower value): 0.74 (active)
- normalized growth (S. cerevisiae deletion strains, locus YNL233W, strain BNI4, stronger effect = lower value): 0.582 (active)
- normalized growth (S. cerevisiae deletion strains, locus YNL248C, strain rpa49, stronger effect = lower value): 0.745 (active)
- normalized growth (S. cerevisiae deletion strains, locus YNL250W, strain rad50, stronger effect = lower value): 0.986
- normalized growth (S. cerevisiae deletion strains, locus YNL271C, strain bni1, stronger effect = lower value): 0.995
- normalized growth (S. cerevisiae deletion strains, locus YNL298W, strain CLA4, stronger effect = lower value): 0.98
- normalized growth (S. cerevisiae deletion strains, locus YNL307C, strain MCK1, stronger effect = lower value): 0.496 (active)
- normalized growth (S. cerevisiae deletion strains, locus YNL322C, strain KRE1 (second series), stronger effect = lower value): 1.01
- normalized growth (S. cerevisiae deletion strains, locus YNL322C, strain KRE1, stronger effect = lower value): 0.0901 (active)
- normalized growth (S. cerevisiae deletion strains, locus YNR049C, strain mso1, stronger effect = lower value): 1
- normalized growth (S. cerevisiae deletion strains, locus YNR052C, strain pop2, stronger effect = lower value): 0.448 (active)
- normalized growth (S. cerevisiae deletion strains, locus YOL006C, strain TOP1, stronger effect = lower value): 0.0919 (active)
- normalized growth (S. cerevisiae deletion strains, locus YOL012C, strain htz1): 2.18 [resistant] (active)
- normalized growth (S. cerevisiae deletion strains, locus YOL147C, strain pex11, stronger effect = lower value): 0.884 (active)
- normalized growth (S. cerevisiae deletion strains, locus YOR001W, strain rrp6, stronger effect = lower value): 0.891 (active)
- normalized growth (S. cerevisiae deletion strains, locus YOR061W, strain CKA2, stronger effect = lower value): 0.624 (active)
- normalized growth (S. cerevisiae deletion strains, locus YOR069W, strain VPS5, stronger effect = lower value): 0.973
- normalized growth (S. cerevisiae deletion strains, locus YOR070C, strain gyp1, stronger effect = lower value): 0.775 (active)
- normalized growth (S. cerevisiae deletion strains, locus YOR080W, strain dia2, stronger effect = lower value): 0.952
- normalized growth (S. cerevisiae deletion strains, locus YOR083W, strain WHI5, stronger effect = lower value): 0.657 (active)
- normalized growth (S. cerevisiae deletion strains, locus YOR106W, strain vam3, stronger effect = lower value): 0.345 (active)
- normalized growth (S. cerevisiae deletion strains, locus YOR136W, strain idh2, stronger effect = lower value): 0.914 (active)
- normalized growth (S. cerevisiae deletion strains, locus YOR144C, strain elg1, stronger effect = lower value): 1.01
- normalized growth (S. cerevisiae deletion strains, locus YOR184W, strain ser1, stronger effect = lower value): 0.463 (active)
- normalized growth (S. cerevisiae deletion strains, locus YOR231W, strain MKK1, stronger effect = lower value): 0.954
- normalized growth (S. cerevisiae deletion strains, locus YOR265W, strain rbl2, stronger effect = lower value): 0.851 (active)
- normalized growth (S. cerevisiae deletion strains, locus YOR270C, strain vph1, stronger effect = lower value): 0.354 (active)
- normalized growth (S. cerevisiae deletion strains, locus YOR290C, strain snf2, stronger effect = lower value): 0.763 (active)
- normalized growth (S. cerevisiae deletion strains, locus YOR316C, strain cot1, stronger effect = lower value): 0.993
- normalized growth (S. cerevisiae deletion strains, locus YPL051W, strain arl3, stronger effect = lower value): 0.738 (active)
- normalized growth (S. cerevisiae deletion strains, locus YPL055C, strain LGE1, stronger effect = lower value): 0.0822 (active)
- normalized growth (S. cerevisiae deletion strains, locus YPL078C, strain atp4, stronger effect = lower value): 0.919
- normalized growth (S. cerevisiae deletion strains, locus YPL106C, strain sse1, stronger effect = lower value): 0.873
- normalized growth (S. cerevisiae deletion strains, locus YPL240C, strain hsp82, stronger effect = lower value): 0.942
- normalized growth (S. cerevisiae deletion strains, locus YPL241C, strain CIN2, stronger effect = lower value): 0.652 (active)
- normalized growth (S. cerevisiae deletion strains, locus YPL256C, strain CLN2, stronger effect = lower value): 0.947
- normalized growth (S. cerevisiae deletion strains, locus YPR119W, strain clb2, stronger effect = lower value): 1.07
- normalized growth (S. cerevisiae deletion strains, locus YPR141C, strain kar3, stronger effect = lower value): 0.986
- normalized growth (S. cerevisiae deletion strains, locus YPR163C, strain tif3, stronger effect = lower value): 0.718 (active)
- normalized growth (S. cerevisiae deletion strains, locus YPR167C, strain met16, stronger effect = lower value): 0.807 (active)
- normalized growth (S. cerevisiae deletion strains, strain wtn01, stronger effect = lower value): 0.301 (active)
- normalized growth (S. cerevisiae strains, strain wild type, stronger effect = lower value): 0.117 (active)
